The source of these data is PubChem BioAssay (NCI).

The panel holds about 79,000 compounds, 15% with a hit somewhere; the sample as a whole holds those more often. Activity calls are given as the source filed them. Cut-off read from the data, not from the text of the source: active = growth inhibition above about 70%; inactive = the rest.

The first assay can be described thus: NCI Yeast Anticancer Drug Screen. Data for the wt1 strain (AID 149).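 Note: 0% = growth of vehicle-treated wt1 cultures.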 The note with it: S. cerevisiae wt1 strain (SPY 50644) growth inhibition; at 11.0 µM; stronger effect = higher value. In a few lines:
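Using yeast strain wt1, compound-induced growth inhibition was determined against vehicle-treated cultures.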
In the case of `COC(=O)C(Cc1c[nH]c2ccccc12)N1CN(C)c2ccccc2C1=O` (stereo not given), the growth inhibition was -4% (inactive).
On the same count and under the same terms, the result for `O=C(/N=N/C(=O)Oc1ccccc1)Oc1ccccc1` reads -46% (inactive); that for `COc1cc([C@@H]2c3cc4c(cc3[C@@H](NC(=O)NO)[C@H]3COC(=O)[C@H]23)OCO4)cc(OC)c1O`, 1% (inactive).
On the same count and under the same terms, with `CC1(C)CC(=O)C(/C=N/c2nc(-c3ccc(Br)cc3)cs2)=C(O)C1` the figure was 17% (inactive).
For `CCOC(=O)/C(=C/c1cccc(Cl)c1)N(CC)CC`, the growth inhibition is 22% (inactive).
On the same count and under the same terms, the result for `CC(C)OC(=O)NNc1cccc(Cl)c1` reads 35% (inactive).
In the case of `CCC(=O)C1=C(O)c2cc(OC)ccc2CC1C(=O)OC` (stereo not given), the growth inhibition is 4% (inactive).
On the same count and under the same terms, the result for `O=S(=O)(NC1CCCC(c2ccccc2)C1)c1ccccc1` (stereo not given) reads 2% (inactive); that for `COc1ccc2nc3cccc([N+](=O)[O-])c3c(NCCCCCC(=O)O)c2c1`, 93% (active); that for `CCO/C=C1\SC(=S)N(c2ccc(OCC)cc2)C1=O`, -50% (inactive).
Turning to `COc1cc(OC)c(CSCC(NC(=O)OCC2c3ccccc3-c3ccccc32)C(=O)O)c(OC)c1` (stereo not given), the growth inhibition is 55% (inactive).
The same measure, in the same setting: the result for `COC(=O)c1ccccc1N=NNc1cccc(SC)c1` reads -27% (inactive); that for `CC1=NN(C(=O)c2ccccc2O)C(=O)/C1=C/c1ccco1`, 70% (active); that for `COc1ccccc1NC(=O)c1ccc(Cl)cc1`, 1% (inactive).
The same measure, in the same setting: with `CC(C)=CCC/C(C)=C/CN1C(=O)C=CC1=O` the figure was 100% (active); with `O=C1CSC(c2ccccc2)N1c1ccc(-c2ccc(-n3c(-c4ccccc4)nc4ccccc4c3=O)cc2)cc1` (stereo not given), -2% (inactive); with `N#CC1OB(O)c2ccccc21` (stereo not given), -5% (inactive).
Still for that read-out and setting: with `O=C(NCCNCCNC(=O)c1cc(-c2ccccc2)nc2ccccc12)c1cc(-c2ccccc2)nc2ccccc12` the figure was -3% (inactive); with `Brc1ccc(B2Nc3ccccc3N2)cc1`, 16% (inactive).
As to `CCOP(=O)(OCC)/C(C#N)=C/c1cccc(Oc2ccccc2)c1`, the growth inhibition is 56% (inactive).

The same assay, now with this note: S. cerevisiae wt1 strain (SPY 50644) growth inhibition; at 33.0 µM; stronger effect = higher value.
In the case of `CN(C)CC(CN(C)C)C(=O)/C=C/c1ccc(Cl)cc1Cl`, the growth inhibition was 98% (active).
In the case of `c1ccc2c(c1)ccn2CCc1c[nH]c2ccccc12`, the growth inhibition is 21% (inactive).
Still for that read-out and setting: the result for `Cc1ccccc1NC(=O)c1c(C)oc2c1C(=O)c1ccccc1C2=O` reads -5% (inactive); that for `CC(C)OC(=O)NNc1c(Cl)cc(Cl)cc1Cl`, -3% (inactive).
Same read-out and setting: the result for `COc1ccc2nc3cccc([N+](=O)[O-])c3c(NCCNCCO)c2c1` reads 49% (inactive).
Same read-out and setting: with `COc1ccc2c(c1)CCCC(Br)C2=O` (stereo not given) the figure was 51% (inactive); with `CCC(OC(C)=O)C1CC(C(C)C)CCC1C` (stereo not given), 2% (inactive); with `O=S(=O)(c1cccc(C(F)(F)F)c1)N1c2ccccc2-n2cccc2C1c1cccnc1` (stereo not given), 92% (active).
For the compound `c1ccc(-c2cc(C3CO3)c3ccccc3n2)cc1` (stereo not given), the growth inhibition was 2% (inactive).
Still for that read-out and setting: with `COc1ccc(/C=C2\SC(=S)N(/C=C3\C(=O)N(c4ccccc4)N=C3C)C2=O)cc1OC` the figure was 48% (inactive); with `CC1=CC(=C(c2ccc(N)c(C)c2)c2ccc(N)c(C)c2)C=CC1=N`, 6% (inactive); with `CC1C(c2ccccc2)SC(=N)N1C` (stereo not given), -1% (inactive).
The same measure, in the same setting: with `CC(/C=C/c1ccc([N+](=O)[O-])o1)=N/N1CC(CN2CCOCC2)OC1=O` (stereo not given) the figure was 66% (inactive).
On the same count and under the same terms, with `C=CC(C)(C)N1C(=O)C(C(C)=O)=C(O)C1Cc1c[nH]c2ccccc12` (stereo not given) the figure was 20% (inactive).
Take `O=C1c2cccc3cccc(c23)C(=O)N1CCNCCN1C(=O)c2cccc3cccc(c23)C1=O`: the growth inhibition is 1% (inactive).
The same measure, in the same setting: with `Cc1ccc([N+](=O)[O-])c2c(NCCC[N+](C)(C)[O-])c3ccccc3nc12` the figure was 2% (inactive); with `COC(=O)C(Cc1c[nH]c2ccccc12)N1CN(C)c2ccccc2C1=O` (stereo not given), -4% (inactive); with `O=C(/N=N/C(=O)Oc1ccccc1)Oc1ccccc1`, -32% (inactive).
The same measure, in the same setting: the result for `COc1cc([C@@H]2c3cc4c(cc3[C@@H](NC(=O)NO)[C@H]3COC(=O)[C@H]23)OCO4)cc(OC)c1O` reads -1% (inactive).
On the same count and under the same terms, with `CC1(C)CC(=O)C(/C=N/c2nc(-c3ccc(Br)cc3)cs2)=C(O)C1` the figure was 91% (active); with `CCOC(=O)/C(=C/c1cccc(Cl)c1)N(CC)CC`, 43% (inactive).
`CC(C)OC(=O)NNc1cccc(Cl)c1`: the growth inhibition was 95% (active).
The same measure, in the same setting: the result for `CCC(=O)C1=C(O)c2cc(OC)ccc2CC1C(=O)OC` (stereo not given) reads 6% (inactive); that for `O=S(=O)(NC1CCCC(c2ccccc2)C1)c1ccccc1` (stereo not given), -3% (inactive); that for `COc1ccc2nc3cccc([N+](=O)[O-])c3c(NCCCCCC(=O)O)c2c1`, 98% (active).
